{
  "source": "PubChem BioAssay AID2283127",
  "about": "(EPA ToxCast)",
  "note": "Records with an inconclusive call do not appear. Calls of active or inactive are those of the source. Rule for the calls: active = hit-call score of the fitted dose curve at least 0.9, where 1 is the maximum; inconclusive = response in the unintended direction; inactive = score below 0.9.",
  "data": [
    {"molecular_target": "human AKT serine/threonine Kinase 3 (AKT3), AKT3 (gene 10000) (UniProt Q9Y243)", "sequence (Q9Y243 whole entry, looked up)": "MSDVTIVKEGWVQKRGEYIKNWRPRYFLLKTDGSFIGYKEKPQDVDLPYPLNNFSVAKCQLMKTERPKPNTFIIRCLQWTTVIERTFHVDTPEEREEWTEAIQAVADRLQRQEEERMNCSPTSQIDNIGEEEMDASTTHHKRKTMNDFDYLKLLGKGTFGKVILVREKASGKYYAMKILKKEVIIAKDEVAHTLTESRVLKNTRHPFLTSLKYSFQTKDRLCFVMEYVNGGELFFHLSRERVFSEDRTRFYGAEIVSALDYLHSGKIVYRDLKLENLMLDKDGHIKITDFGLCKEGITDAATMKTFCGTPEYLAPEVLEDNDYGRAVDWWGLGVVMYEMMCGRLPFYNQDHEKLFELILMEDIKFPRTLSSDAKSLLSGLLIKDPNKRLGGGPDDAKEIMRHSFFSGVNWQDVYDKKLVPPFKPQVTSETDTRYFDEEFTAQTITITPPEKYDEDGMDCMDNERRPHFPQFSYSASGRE", "assay": "NVS_ENZ_hAKT3: NovaScreen (NVS) Enzymatic Assay for human AKT serine/threonine Kinase 3 (AKT3)", "method": "NVS_ENZ_hAKT3 is a biochemical, single-readout assay that uses extracted gene-proteins in a cell-free assay. Measurements were taken 1 hour after chemical dosing in a 384-well plate.NVS_ENZ_hAKT3 is one of one assay component(s) measured or calculated from the NVS_ENZ_hAKT3 assay. It is designed to make measurements of enzyme activity, a form of enzyme reporter, as detected with fluorescence intensity signals by Fluorescence and electrophoretic mobility shift technology.Data from the assay component NVS_ENZ_hAKT3 was analyzed into 1 assay endpoint. This assay endpoint, NVS_ENZ_hAKT3, was analyzed in the positive analysis fitting direction relative to DMSO as the negative control and baseline of activity. Using a type of enzyme reporter, loss-of-signal activity can be used to understand changes in the enzymatic activity as they relate to the gene AKT3. Furthermore, this assay endpoint can be referred to as a primary readout, because this assay has produced multiple assay endpoints where this one serves a enzymatic activity function. To generalize the intended target to other relatable targets, this assay endpoint is annotated to the kinase intended target family, where the subfamily is serine/threonine kinase. […]", "values": [
      {"compound": "CN(C)C(=S)SSC(=S)N(C)C", "outcome": "inactive"},
      {"compound": "S=C([S-])NCCNC(=S)[S-].[Mn+2]", "AC50": "25 µM (active)"}
    ]}
  ]
}
